Laboratory results from PubChem BioAssay AID1159580 (chemical genetic matrix, 2015).
Values joined by “and” are separate entries in the source; they are usually repeats but may differ in a detail not shown here. Equal values may be shown once. Out of some 5,500 compounds screened, about 2,000 (36%) were called active. Another 18% or so got no clear call; they are omitted. Cut-off read from the data, not from the text of the source: active = normalized growth mostly below about 0.91 (no sharp cut-off); inconclusive = no clear call, values can overlap the other calls; inactive = mostly above about 0.92. This is one part of the list.

Test: chemical genetic growth profiling, strain panel (AID 1159580);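 note: tested at 20 µM; growth read once vehicle control cultures reached saturation at 30 °C; 1 = growth at the plate median or of vehicle wells; lower values mean less growth of the strain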
Details: S. cerevisiae deletion strains, growth OD

Measured: normalized growth

Cn1c(=O)c2c(ncn2CCO)n(C)c1=O
inactive: locus YAL013W, strain DEP1, active compounds read low 1 | locus YAL021C, strain ccr4, active compounds read low 1.02 | locus YAL026C, strain drs2, active compounds read low 1.02 | locus YAL030W, strain snc1, active compounds read low 1.02 | locus YBL061C, strain skt5, active compounds read low 1.03 | locus YBR009C, strain hhf1, active compounds read low 1.02 | locus YBR021W, strain FUR4, active compounds read low 1.04 | locus YBR023C, strain chs3, active compounds read low 1.01 | locus YBR171W, strain sec66, active compounds read low 1.03 | locus YBR229C, strain ROT2, active compounds read low 1 | locus YBR231C, strain swc5, active compounds read low 1.02 | locus YBR279W, strain paf1, active compounds read low 1.02 | locus YCL011C, strain gbp2, active compounds read low 1.02 | locus YCL016C, strain dcc1, active compounds read low 1.01 | locus YCL029C, strain bik1, active compounds read low 1.02 | locus YCL061C, strain MRC1, active compounds read low 1.02 | locus YCL069W, strain vba3, active compounds read low 1.02 | locus YCR088W, strain abp1, active compounds read low 1.02 | locus YDL005C, strain med2, active compounds read low 1.02 | locus YDL035C, strain GPR1, active compounds read low 0.997 | locus YDL040C, strain nat1, active compounds read low 1.01 | locus YDL074C, strain BRE1, active compounds read low 1.04 | locus YDL101C, strain DUN1, active compounds read low 1.02 | locus YDL134C, strain PPH21, active compounds read low 1 | locus YDL185W, strain tfp1, active compounds read low 1 | locus YDL192W, strain arf1, active compounds read low 1.01 | locus YDR001C, strain nth1, active compounds read low 1.02 | locus YDR069C, strain doa4, active compounds read low 1.03 | locus YDR101C, strain arx1, active compounds read low 1.01 | locus YDR137W, strain rgp1, active compounds read low 1.04 | locus YDR150W, strain NUM1, active compounds read low 1 | locus YDR159W, strain sac3, active compounds read low 1.02 | locus YDR162C, strain NBP2, active compounds read low 1.01 | locus YDR195W, strain ref2 0.995 | locus YDR297W, strain sur2, active compounds read low 1 | locus YDR318W, strain mcm21, active compounds read low 1 | locus YDR334W, strain swr1, active compounds read low 1.02 | locus YDR335W, strain msn5, active compounds read low 1.02 | locus YDR388W, active compounds read low 0.998 | locus YDR392W, strain spt3, active compounds read low 1.03 | locus YDR502C, strain sam2, active compounds read low 0.978 | locus YEL003W, strain gim4, active compounds read low 1.02 | locus YEL037C, strain rad23, active compounds read low 1.05 | locus YEL061C, strain CIN8 (second series), active compounds read low 1.02 | locus YEL061C, strain CIN8, active compounds read low 1 | locus YER015W, strain faa2, active compounds read low 1.02 | locus YER016W, strain bim1, active compounds read low 1.01 | locus YER110C, active compounds read low 1.01 | locus YER111C, strain swi4, active compounds read low 1.03 | locus YER155C, strain BEM2 (second series), active compounds read low 1.04 | locus YER155C, strain BEM2, active compounds read low 1.01 | locus YER167W, strain BCK2, active compounds read low 0.979 | locus YFR010W, strain ubp6, active compounds read low 1.02 | locus YGL078C, strain dbp3, active compounds read low 0.994 | locus YGL086W, strain mad1, active compounds read low 0.986 | locus YGL167C, strain pmr1, active compounds read low 1.02 | locus YGL173C, strain kem1, active compounds read low 1.03 | locus YGL227W, strain vid30, active compounds read low 1 | locus YGL240W, strain doc1, active compounds read low 1.02 | locus YGL248W, strain PDE1, active compounds read low 1.01 | locus YGL253W, strain hxk2, active compounds read low 1.02 | locus YGR078C, strain PAC10, active compounds read low 1.02 | locus YGR135W, strain pre9, active compounds read low 0.971 | locus YGR229C, strain SMI1, active compounds read low 0.99 | locus YGR252W, strain gcn5, active compounds read low 0.912 | locus YHR013C, strain ard1, active compounds read low 1.04 | locus YHR027C, strain rpn1, active compounds read low 1 | locus YHR030C, strain SLT2, active compounds read low 0.999 and 0.984 | locus YHR079C, strain IRE1 (second series), active compounds read low 1.01 | locus YHR079C, strain IRE1, active compounds read low 0.974 | locus YHR094C, strain hxt1, active compounds read low 0.998 | locus YHR129C, strain ARP1, active compounds read low 1.02 | locus YHR142W, strain chs7, active compounds read low 1.02 | locus YHR200W, strain rpn10, active compounds read low 0.994 | locus YIL066C, strain RNR3, active compounds read low 1.01 | locus YIL073C, strain SPO22, active compounds read low 0.927 | locus YIL125W, strain kgd1, active compounds read low 0.988 | locus YIR030C, strain dcg1, active compounds read low 1.01 | locus YJL092W, strain hpr5, active compounds read low 1.02 | locus YJL095W, strain BCK1 (second series), active compounds read low 1 | locus YJL095W, strain BCK1, active compounds read low 1.04 and 0.969 | locus YJL115W, strain asf1, active compounds read low 1.02 | locus YJL129C, strain trk1, active compounds read low 1.04 | locus YJL134W, strain LCB3, active compounds read low 1.01 | locus YJL154C, strain vps35, active compounds read low 1.02 | locus YJL164C, strain tpk1, active compounds read low 1.02 | locus YJL166W, strain qcr8, active compounds read low 1.02 | locus YJL168C, strain set2, active compounds read low 1.01 | locus YJL187C, strain SWE1 (second series), active compounds read low 1.03 | locus YJL187C, strain SWE1, active compounds read low 1.01 | locus YJR043C, strain POL32, active compounds read low 1.03 | locus YJR066W, strain TOR1, active compounds read low 0.909
